For 69 compounds, inhibition results are on record in PubChem BioAssay AID652162 (Broad Institute, 2013).

Values joined by “and” are separate entries in the source; they are usually repeats but may differ in a detail not shown here. Equal values may be shown once. About 840 (0.24%) of roughly 350,000 compounds were called active. The sample holds actives, similar compounds and a random draw of the others, so the mix is not that of the screen. No stated cut-off is given here; in the data, active means inhibition above about 10%; inactive means the rest.

In the test the target is Toxin B (Clostridioides difficile) (UniProt P18177). Put plainly: TcdB glycohydrolase inhibitors, primary screen, biochemical, single point, plate reader (AID 652162). Particulars: TcdB glycohydrolase enzymatic assay, at 9.99 µM, active compounds read high.
Chain of Toxin B (Clostridioides difficile) (P18177 whole entry, looked up): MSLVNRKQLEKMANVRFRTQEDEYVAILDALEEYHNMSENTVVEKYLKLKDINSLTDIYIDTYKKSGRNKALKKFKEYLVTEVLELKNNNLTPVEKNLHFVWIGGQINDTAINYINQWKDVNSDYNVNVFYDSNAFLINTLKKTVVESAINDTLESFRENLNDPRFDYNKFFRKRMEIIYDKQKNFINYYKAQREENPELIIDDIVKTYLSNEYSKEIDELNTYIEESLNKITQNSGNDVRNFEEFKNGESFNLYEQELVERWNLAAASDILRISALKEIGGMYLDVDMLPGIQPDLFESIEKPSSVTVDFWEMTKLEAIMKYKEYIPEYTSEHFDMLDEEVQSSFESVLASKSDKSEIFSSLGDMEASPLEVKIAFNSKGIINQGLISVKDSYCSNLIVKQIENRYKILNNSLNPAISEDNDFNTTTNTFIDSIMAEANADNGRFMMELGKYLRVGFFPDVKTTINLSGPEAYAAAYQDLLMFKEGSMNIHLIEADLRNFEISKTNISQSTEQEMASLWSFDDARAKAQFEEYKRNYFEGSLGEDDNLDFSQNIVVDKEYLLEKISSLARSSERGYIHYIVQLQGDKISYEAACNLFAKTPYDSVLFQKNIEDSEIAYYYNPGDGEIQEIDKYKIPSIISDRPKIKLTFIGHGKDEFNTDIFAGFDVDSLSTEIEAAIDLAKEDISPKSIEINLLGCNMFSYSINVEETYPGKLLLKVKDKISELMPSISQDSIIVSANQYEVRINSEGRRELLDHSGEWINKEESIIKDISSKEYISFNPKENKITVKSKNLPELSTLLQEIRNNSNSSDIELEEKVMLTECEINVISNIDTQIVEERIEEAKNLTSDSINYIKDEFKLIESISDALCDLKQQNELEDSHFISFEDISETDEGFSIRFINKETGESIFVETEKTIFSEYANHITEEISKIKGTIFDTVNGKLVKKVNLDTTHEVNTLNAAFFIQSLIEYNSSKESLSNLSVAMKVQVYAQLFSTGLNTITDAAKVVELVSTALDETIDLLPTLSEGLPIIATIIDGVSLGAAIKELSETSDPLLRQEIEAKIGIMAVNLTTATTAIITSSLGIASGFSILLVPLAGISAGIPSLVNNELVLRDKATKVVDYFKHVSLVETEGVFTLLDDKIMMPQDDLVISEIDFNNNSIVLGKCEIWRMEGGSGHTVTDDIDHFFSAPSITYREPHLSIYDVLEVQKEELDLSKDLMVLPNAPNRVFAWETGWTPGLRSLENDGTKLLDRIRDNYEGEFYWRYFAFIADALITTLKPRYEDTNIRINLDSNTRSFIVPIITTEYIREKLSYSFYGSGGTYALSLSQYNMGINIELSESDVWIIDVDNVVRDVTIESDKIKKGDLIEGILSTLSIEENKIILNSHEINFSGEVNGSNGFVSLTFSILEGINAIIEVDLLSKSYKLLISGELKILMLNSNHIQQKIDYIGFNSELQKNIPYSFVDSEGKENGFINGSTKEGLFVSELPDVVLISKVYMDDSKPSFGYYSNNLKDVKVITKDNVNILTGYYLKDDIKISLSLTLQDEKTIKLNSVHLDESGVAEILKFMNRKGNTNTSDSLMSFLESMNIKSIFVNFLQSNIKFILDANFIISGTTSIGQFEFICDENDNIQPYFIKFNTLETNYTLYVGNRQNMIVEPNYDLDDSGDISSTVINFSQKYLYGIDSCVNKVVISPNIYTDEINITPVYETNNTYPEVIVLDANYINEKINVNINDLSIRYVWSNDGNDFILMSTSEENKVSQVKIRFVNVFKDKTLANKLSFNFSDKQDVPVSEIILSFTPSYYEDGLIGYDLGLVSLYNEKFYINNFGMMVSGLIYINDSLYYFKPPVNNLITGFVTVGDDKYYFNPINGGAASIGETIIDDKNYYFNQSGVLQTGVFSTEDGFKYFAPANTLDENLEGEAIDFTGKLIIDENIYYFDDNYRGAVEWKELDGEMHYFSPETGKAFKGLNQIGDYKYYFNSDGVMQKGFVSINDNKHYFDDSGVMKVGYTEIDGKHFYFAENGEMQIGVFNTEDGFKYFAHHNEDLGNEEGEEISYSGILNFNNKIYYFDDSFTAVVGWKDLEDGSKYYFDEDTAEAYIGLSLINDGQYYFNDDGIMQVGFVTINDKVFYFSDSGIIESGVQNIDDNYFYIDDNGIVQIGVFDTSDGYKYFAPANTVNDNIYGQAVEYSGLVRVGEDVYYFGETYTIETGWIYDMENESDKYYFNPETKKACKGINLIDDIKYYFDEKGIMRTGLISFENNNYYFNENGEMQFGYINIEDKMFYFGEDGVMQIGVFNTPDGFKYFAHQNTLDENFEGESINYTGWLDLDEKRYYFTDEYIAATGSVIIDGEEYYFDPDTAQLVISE
For orientation: inhibition means the relative decrease from the control value, in per cent. As for `C[C@@H]1CN([C@H](C)CO)C(=O)c2cc(NS(=O)(=O)c3ccc(Cl)cc3)ccc2O[C@@H](C)CCCCO[C@H]1CN(C)Cc1ccccc1`, the inhibition was -0.656% (inactive).

With `COc1ccc(NC(=O)Nc2ccc3c(c2)C(=O)N([C@H](C)CO)C[C@H](C)[C@H](CN(C)C(=O)Nc2c(C)noc2C)OCCCC[C@@H](C)O3)cc1`, the inhibition is 0.188% (inactive).

For the compound `COc1ccccc1S(=O)(=O)N1CC[C@@H]2[C@H]1c1cc(-c3ccccc3)ccc1N[C@@H]2CO`, the inhibition is -0.443% (inactive).

`COc1ccc2c3c([nH]c2c1)[C@@H](CO)N(C(=O)CC1CC1)CC31CCN(Cc2cccnc2)CC1`: the inhibition was 0.524% (inactive).

Turning to `CO[C@@H]1CN(C)C(=O)c2cc(NC(C)=O)ccc2OC[C@H](C)N(Cc2ccccc2F)C[C@@H]1C`, the inhibition was -0.886% (inactive).

Consider `O=C(CCN1CCCCC1)N[C@H]1CC[C@H](CCNS(=O)(=O)c2ccc(F)cc2)O[C@@H]1CO`, for which the inhibition was 0.554% (inactive).

For the compound `C=CCC1=C/C(=C\c2c(N)n3nc(CC(=O)N4CCOCC4)sc3nc2=O)C=C(OC)C1=O`, the inhibition was -3.86% (inactive).

Consider `C[C@@H]1CN([C@H](C)CO)C(=O)c2cc(NS(C)(=O)=O)ccc2O[C@@H]1CN(C)S(C)(=O)=O`, for which the inhibition was 0.537% (inactive).

As for `C=CCn1c(SCc2ccccc2)nc2c1c(=O)[nH]c(=O)n2C`, the inhibition was 1.32% (inactive).

As to `CCCC(=O)N1CC2(CCN(C(=O)C3CC3)CC2)c2c(n(C)c3cc(OC)ccc23)[C@H]1CO`, the inhibition is -0.231% (inactive).

In the case of `COc1ccc2c3c(n(C)c2c1)[C@H](CO)N(C(=O)C1CCCC1)CC31CCN(C(=O)c2ccncc2)CC1`, the inhibition is 0.361% (inactive).

In the case of `CO[C@@H]1CN(C)C(=O)c2cc(NC(=O)c3ccc4c(c3)OCO4)ccc2OC[C@H](C)N(CCC(F)(F)F)C[C@H]1C`, the inhibition is 1.3% (inactive).

Turning to `O=C(Cc1ccccc1)N1C[C@@H]2[C@H](c3ccccc31)[C@@H](CO)N2C(=O)Nc1ccc(F)cc1`, the inhibition is 1.65% (inactive).

In the case of `COc1ccc(S(=O)(=O)N2CCCCC2)cc1C(=O)NC1CCS(=O)(=O)C1` (centres undefined), the inhibition was 0.566% (inactive).

As to `COc1ccc(S(=O)(=O)Nc2ccc3c(c2)C(=O)N([C@H](C)CO)C[C@@H](C)[C@H](CN(C)C(=O)c2ccncc2)OCCCC[C@@H](C)O3)cc1`, the inhibition was 1.52% (inactive).

As for `C[C@@H]1CCCCO[C@@H](CN(C)C(=O)NC2CCCCC2)[C@@H](C)CN([C@H](C)CO)C(=O)c2cc(NC(=O)CCCCCC(=O)Nc3ccccc3N)ccc2O1`, the inhibition was 0.319% (inactive).

Take `CC(C)CC#Cc1cnc2c(c1)C(=O)N([C@@H](C)CO)C[C@@H](C)[C@@H](CN(C)C(=O)c1cccnc1)O2`: the inhibition was -0.559% (inactive).

On to `C[C@H]1CN([C@@H](C)CO)C(=O)c2cc(NS(=O)(=O)c3ccccc3)ccc2O[C@@H]1CN(C)C(=O)NC1CCCCC1`, for which the inhibition is 3.22% (inactive).

In the case of `C[C@@H]1CN([C@@H](C)CO)C(=O)c2cc(-c3ccc(F)cc3)cnc2O[C@@H]1CN(C)Cc1ccc(C(=O)O)cc1`, the inhibition is -1.74% (inactive).

Take `CCCC#Cc1ccc([C@H]2[C@@H](CO)N3C(=O)CN(C(=O)c4ccncc4)C[C@H]23)cc1`: the inhibition is 0.225% (inactive).

For the compound `C[C@@H]1CN([C@@H](C)CO)S(=O)(=O)c2ccc(/C=C/c3ccccc3)cc2O[C@H]1CN(C)C(=O)Nc1cc(F)ccc1F`, the inhibition is -0.621% (inactive).

On to `O=c1[nH]c(CN2CCOCC2)nc2scc(-c3ccccc3)c12`, for which the inhibition was 2.63% (inactive).

For the compound `CN1C(=O)c2cc(NC(=O)c3ccccc3)ccc2OC[C@@H]2O[C@H](CC(=O)NCC3CC3)CC[C@@H]21`, the inhibition is 0.093% (inactive).

Regarding `COc1cccc2cc(C(N)=O)/c(=N\NC(=O)c3ccccc3)oc12`, the inhibition was -0.164% (inactive).

With `CNC(=O)C[C@H]1CC[C@H]2[C@H](COc3ccc(NC(=O)c4cccc(F)c4)cc3C(=O)N2C)O1`, the inhibition was -0.293% (inactive) and -0.193% (inactive).

On to `Cc1ccccc1S(=O)(=O)NCC[C@@H]1CC[C@H](NC(=O)C2CCCCC2)[C@@H](CO)O1`, for which the inhibition is 0.652% (inactive).

Take `COCCN(C(=O)C(C)C)c1nnc(-c2ccc(C(C)(C)C)cc2)s1`: the inhibition was 10.1% (active).

As to `CN(C)C(=O)c1ccc(-c2ccc([C@H]3[C@H](CO)N4CCCCN(S(C)(=O)=O)C[C@@H]34)cc2)cc1`, the inhibition was -1.71% (inactive).

On to `CCS(=O)(=O)N1CCC2(CC1)CN(Cc1ccc3c(c1)OCO3)[C@H](CO)c1[nH]c3cc(OC)ccc3c12`, for which the inhibition is 0.545% (inactive).

Take `O=C(c1ccc(N2CCOCC2)c([N+](=O)[O-])c1)N1CCN(c2ccccc2F)CC1`: the inhibition was 10.3% (active).

With `O=C(C[C@H]1C[C@@H]2c3cc(NC(=O)c4ccc5c(c4)OCO5)ccc3O[C@@H]2[C@@H](CO)O1)NCc1cccnc1`, the inhibition was -0.896% (inactive).

On to `CO[C@@H]1CN(C)C(=O)c2cc(NC(=O)C3CC3)ccc2OC[C@H](C)N(C(=O)c2ccccc2F)C[C@H]1C`, for which the inhibition was 0.856% (inactive).

As to `COC(=O)Cc1ccc(NC(=S)NCc2ccco2)cc1`, the inhibition is 16% (active).

In the case of `C[C@@H]1CN([C@H](C)CO)C(=O)c2cc(NC(=O)NC3CCCCC3)ccc2O[C@@H](C)CCCCO[C@H]1CN(C)C(=O)Nc1ccccc1`, the inhibition is 0.722% (inactive).

As to `O=C(Nc1cccc(Cl)c1)N[C@@H]1CC[C@@H](CCNC(=O)C2CCOCC2)O[C@@H]1CO`, the inhibition was -0.908% (inactive).

`O=C(C1CCOCC1)N1CC2(C1)[C@H](c1ccccc1)[C@H](CO)N2Cc1ccc(Cl)cc1`: the inhibition is -0.452% (inactive).

Regarding `COC(=O)CN1C(C)=Nc2ccc(Br)cc2C1c1ccccc1` (centres undefined), the inhibition is 55.6% (active).

As for `CCC(=O)N(C)C[C@@H]1Oc2ncc(C#Cc3cccnc3)cc2C(=O)N([C@@H](C)CO)C[C@@H]1C`, the inhibition is 0.973% (inactive).

Consider `CNC(=O)C[C@@H]1CC[C@@H]2[C@H](COC[C@H](O)CN2Cc2ccc(C(F)(F)F)cc2)O1`, for which the inhibition is -1.26% (inactive).

For the compound `O=c1c([N+](=O)[O-])cccn1Cc1ccc(F)cc1Cl`, the inhibition is 38.4% (active).

Regarding `COC(=O)Cc1nnn2c1[C@H](C)[C@@H](OC)c1cc(Br)ccc1-2`, the inhibition was 0.213% (inactive).

Regarding `C[C@H](O)C#Cc1ccc([C@@H]2[C@@H](CO)N3CCCCN(C(=O)c4ccncc4)C[C@@H]23)cc1`, the inhibition was 0.304% (inactive).

For `Cc1ccc(-c2ccc(C3[C@H]4CNC[C@@H]3N4S(=O)(=O)c3ccccc3C)cc2)cc1` (some centres undefined), the inhibition is -0.326% (inactive) and -0.213% (inactive).

In the case of `O=C(CN1CCSCC1)N/N=C/c1ccc(Cl)cc1`, the inhibition was 1.98% (inactive).

`CC(C)NC(=O)N1C[C@@H]2[C@H](c3ccccc31)[C@@H](CO)N2Cc1ccc(Cl)cc1`: the inhibition is -0.718% (inactive).

Regarding `CN1C(=O)c2cc(NC(=O)c3cccc(F)c3)ccc2OC[C@@H]2O[C@@H](CC(=O)NCC3CCCCC3)CC[C@H]21`, the inhibition was 27.1% (active) and 19.3% (active).

With `Cc1ccc(NNC(=O)C2CCC2)cc1C`, the inhibition is 58.9% (active).

As to `CCOc1ccc(C(CC(=O)O)n2cnnn2)cc1OC` (centres undefined), the inhibition was 1.46% (inactive).

In the case of `O=C(Nc1ccc(F)cc1)N[C@H]1CC[C@H](CCn2cc(-c3ccc(F)cc3)nn2)O[C@@H]1CO`, the inhibition was -2.54% (inactive).

Consider `Cc1ccccc1-c1ccc(C2[C@@H]3CN(C(=O)C4CCCCC4)C[C@H]2N3)cc1` (some centres undefined), for which the inhibition was -3.88% (inactive) and 0.934% (inactive).

As for `C/C=C/c1ccc2c(c1)O[C@H](CN(C)Cc1cccc(F)c1)[C@H](C)CN([C@H](C)CO)S2(=O)=O`, the inhibition was 0.906% (inactive).

`Cc1ccc(S(=O)(=O)N(C)C[C@@H]2OCCCC[C@@H](C)Oc3ccc(NC(=O)Nc4ccc(C(F)(F)F)cc4)cc3C(=O)N([C@@H](C)CO)C[C@@H]2C)cc1`: the inhibition was -1.2% (inactive).

For `Cc1cc(C(=O)Nc2ccc3c(c2)C(=O)N(C)[C@H]2CC[C@H](CC(=O)NCC(F)(F)F)O[C@@H]2CO3)no1`, the inhibition is -0.366% (inactive).

On to `COc1ccccc1N1CC(O)=C(c2nc3ccccc3s2)C1=N`, for which the inhibition was 14.9% (active).

On to `CC(=O)C1=CCC(c2ccccc2)N(S(=O)(=O)c2ccc(C)cc2)C1` (centres undefined), for which the inhibition is 13.2% (active).

Turning to `CNC[C@H]1Oc2cc(C#CC(C)(C)O)ccc2S(=O)(=O)N([C@@H](C)CO)C[C@@H]1C`, the inhibition was -0.494% (inactive).

Turning to `O=C(c1ccncc1)N1CC(=O)N2[C@H](CO)[C@H](c3ccc(-c4ccccc4F)cc3)[C@@H]2C1`, the inhibition is -0.127% (inactive).

For `C[n+]1ccc(/C=C/c2c[nH]c3ccccc23)cc1`, the inhibition was 1.44% (inactive).

For the compound `COCC(=O)Nc1ccc2c(c1)C(=O)N(C)[C@@H]1CC[C@@H](CC(=O)NCC(F)(F)F)O[C@H]1CO2`, the inhibition was 0.945% (inactive).

`CO[C@@H]1CC[C@H]2CCN(C)C(=O)[C@@H](C)CN(C)C(=O)c3cccc(C#N)c3OC[C@@H]1O2`: the inhibition is 0.637% (inactive).

On to `CCNC(=O)C[C@H]1CC[C@@H]2[C@H](COC[C@H](O)CN2C(=O)Nc2c(C)noc2C)O1`, for which the inhibition was -1.03% (inactive).

`C[C@H]1CN([C@@H](C)CO)C(=O)c2cc(C#Cc3ccccc3F)cnc2O[C@@H]1CN(C)C(=O)C1CC1`: the inhibition was -2.35% (inactive).

For `CC1CCN(C(=O)/C(=C\c2ccccc2)NC(=O)c2ccccc2)CC1`, the inhibition was 0.574% (inactive).

On to `C[C@H](CO)N1C[C@H](C)[C@@H](CN(C)C(=O)Nc2cccc3ccccc23)Oc2c(NS(=O)(=O)c3ccccc3)cccc2C1=O`, for which the inhibition is -1.06% (inactive).

As for `CCC(=O)N1C[C@@H](C)[C@H](OC)CN(C)C(=O)c2ccc(NC(=O)COC)cc2OC[C@@H]1C`, the inhibition is -0.964% (inactive).

Consider `C[C@@H]1CCCCO[C@@H](CN(C)C(=O)NC2CCCCC2)[C@H](C)CN([C@H](C)CO)C(=O)c2cc(NC(=O)Nc3cccc4ccccc34)ccc2O1`, for which the inhibition is -0.319% (inactive).

`COC(=O)C1=C[C@@H](C(=O)OC)[C@@H]2C3=C(C(=O)[C@]2(C)NC(=O)c2ccccc2)[C@H](C)n2c(=O)n(C)c(=O)n2[C@@H]3C1`: the inhibition is 11.2% (active).

Turning to `O=C(C[C@@H]1C[C@@H]2c3cc(NC(=O)c4ccc5c(c4)OCO5)ccc3O[C@@H]2[C@@H](CO)O1)NCc1ccc(Cl)cc1`, the inhibition was 1.53% (inactive).

In the case of `COC(=O)[C@@H]1[C@@H](CO)[C@@H]2Cn3c(ccc(-c4ccc(OC)cc4)c3=O)[C@@H]2N1C`, the inhibition was -0.952% (inactive).
